Test results as given in the supplement of paper PMC6555819.

Columns and labels:
Test in all cases: PBM binding z-score (relative to random genomic background probes); higher = stronger binding; sequences stand for … in GC…GCGATTGACAGCGTAGAATGAAGG
[1] = test system: PPARg:RXRa DBDmut IVT, anti-RXR (DBD mutation: RXRa K156A/R161A, NR concentration 270 nM, RXRa partner concentration 90 nM)
Procedure, shortened: (§1)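 Regression normalization was applied to scanned fluorescence from custom Agilent 4×180K protein-binding microarrays. Before scanning, arrays were incubated 1 h with ligand-free nuclear receptor dimers, and binding was detected with antibodies against each partner (one per run). Binding z-scores use the random background probes as reference.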

[2] = test system: PPARg:RXRa IVT, anti-PPARg (NR concentration 270 nM, RXRa partner concentration 90 nM)
Procedure, shortened: as §1

[3] = test system: PPARg DBDmut:RXRa IVT, anti-PPARg (DBD mutation: PPARg1 K132A/R137A, NR concentration 270 nM, RXRa partner concentration 90 nM)
Procedure, shortened: as §1

[4] = test system: PPARg DBDmut IVT, anti-PPARg (DBD mutation: PPARg1 K132A/R137A, NR concentration 270 nM)
Procedure, shortened: as §1

[5] = test system: PPARg homodimer (NR concentration 180 nM)
Procedure, shortened: as §1

[6] = test system: PXR:RXRa (NR concentration 270 nM, RXRa partner concentration 90 nM)
Procedure, shortened: as §1

[7] = test system: PXR homodimer (NR concentration 270 nM)
Procedure, shortened: as §1

[8] = test system: RARa:RXR (NR concentration 270 nM, RXRa partner concentration 90 nM)
Procedure, shortened: as §1

[9] = test system: RARa homodimer (NR concentration 270 nM)
Procedure, shortened: as §1

[10] = test system: RARb:RXRa (NR concentration 270 nM, RXRa partner concentration 90 nM)
Procedure, shortened: as §1

## GGAACAAGGGCATTCGAGTTGATAGCATGGCGAT
[1]
  PBM binding z-score: 2.21
[2]
  PBM binding z-score: 1.65
[3]
  PBM binding z-score: -0.248
[4]
  PBM binding z-score: -0.286
[5]
  PBM binding z-score: 0.614
[6]
  PBM binding z-score: 3.18
[7]
  PBM binding z-score: 0.975
[8]
  PBM binding z-score: 0.884
[9]
  PBM binding z-score: 0.198
[10]
  PBM binding z-score: 2.02

## CCGACTGGGGCAAAGGTTACCATCCTCAGTACGA
[1]
  PBM binding z-score: 4.64
[2]
  PBM binding z-score: 5.59
[3]
  PBM binding z-score: -0.502
[4]
  PBM binding z-score: -0.948
[5]
  PBM binding z-score: 1.17
[6]
  PBM binding z-score: 2.56
[7]
  PBM binding z-score: -0.625
[8]
  PBM binding z-score: 4.05
[9]
  PBM binding z-score: -0.46
[10]
  PBM binding z-score: 2.39

## GCGACTGGGGCATCAGCAGGTTACCGTAACTTAA
[1]
  PBM binding z-score: 3.92
[2]
  PBM binding z-score: 3.16
[3]
  PBM binding z-score: -0.711
[4]
  PBM binding z-score: -1.13
[5]
  PBM binding z-score: 0.0663
[6]
  PBM binding z-score: -0.0573
[7]
  PBM binding z-score: -0.613
[8]
  PBM binding z-score: 0.398
[9]
  PBM binding z-score: -0.334
[10]
  PBM binding z-score: 0.841

## CCGACTGGGGCATAAGGGTACCATAAGCCAGCCC
[1]
  PBM binding z-score: 1.55
[2]
  PBM binding z-score: 1.97
[3]
  PBM binding z-score: -1.37
[4]
  PBM binding z-score: -1.11
[5]
  PBM binding z-score: -0.201
[6]
  PBM binding z-score: -0.472
[7]
  PBM binding z-score: -0.387
[8]
  PBM binding z-score: -0.246
[9]
  PBM binding z-score: -0.606
[10]
  PBM binding z-score: 0.641

## ACTTGCAGGCCAAGTTTGGGTCACTCAAACAAAG
[1]
  PBM binding z-score: 2.37
[2]
  PBM binding z-score: 1.92
[3]
  PBM binding z-score: 0.338
[4]
  PBM binding z-score: 0.0722
[5]
  PBM binding z-score: 0.632
[6]
  PBM binding z-score: 0.858
[7]
  PBM binding z-score: -0.0999
[8]
  PBM binding z-score: 1.61
[9]
  PBM binding z-score: -0.63
[10]
  PBM binding z-score: 2.05

## ATATGTCGGTTACATCCGGGTCATTCAGGCTATG
[1]
  PBM binding z-score: 2.55
[2]
  PBM binding z-score: 3.18
[3]
  PBM binding z-score: 2.61
[4]
  PBM binding z-score: 1.84
[5]
  PBM binding z-score: 1.05
[6]
  PBM binding z-score: 2.85
[7]
  PBM binding z-score: 2.72
[8]
  PBM binding z-score: 2.88
[9]
  PBM binding z-score: 0.00144
[10]
  PBM binding z-score: 1.91

## CGAACTAGGTCATCCTGGACAGTGAATACATTGA
[1]
  PBM binding z-score: 8.23
[2]
  PBM binding z-score: 8.04
[3]
  PBM binding z-score: 1.58
[4]
  PBM binding z-score: 0.831
[5]
  PBM binding z-score: 1.83
[6]
  PBM binding z-score: 1.3
[7]
  PBM binding z-score: -0.0548
[8]
  PBM binding z-score: 2.02
[9]
  PBM binding z-score: 0.627
[10]
  PBM binding z-score: 3.58

## TCTTGTAGATCAACAGGAGGTTATGAAAGATCGA
[1]
  PBM binding z-score: 1.42
[2]
  PBM binding z-score: 0.582
[3]
  PBM binding z-score: 0.881
[4]
  PBM binding z-score: 1.46
[5]
  PBM binding z-score: -0.255
[6]
  PBM binding z-score: 0.762
[7]
  PBM binding z-score: -0.367
[8]
  PBM binding z-score: 0.694
[9]
  PBM binding z-score: -0.449
[10]
  PBM binding z-score: 0.283

## TGAATGAGGTTATAAGATCAGGAAACGTTGCAAA
[1]
  PBM binding z-score: 0.583
[2]
  PBM binding z-score: 1.52
[3]
  PBM binding z-score: 0.845
[4]
  PBM binding z-score: 1.12
[5]
  PBM binding z-score: 0.661
[6]
  PBM binding z-score: 0.789
[7]
  PBM binding z-score: 0.0316
[8]
  PBM binding z-score: 1.46
[9]
  PBM binding z-score: 0.238
[10]
  PBM binding z-score: 1.15

## AGTCAAAGTTAACTAGGTAACGTAAGATTCAGCT
[1]
  PBM binding z-score: 3.88
[2]
  PBM binding z-score: 4.72
[3]
  PBM binding z-score: 1
[4]
  PBM binding z-score: 1.26
[5]
  PBM binding z-score: 0.27
[6]
  PBM binding z-score: -0.0411
[7]
  PBM binding z-score: -0.0667
[8]
  PBM binding z-score: 0.226
[9]
  PBM binding z-score: 0.167
[10]
  PBM binding z-score: 0.61

## CGAACTAGGTCATCCAGGACAGTGACTACATTGA
[1]
  PBM binding z-score: 8.16
[2]
  PBM binding z-score: 8.47
[3]
  PBM binding z-score: 4
[4]
  PBM binding z-score: 0.771
[5]
  PBM binding z-score: 3.18
[6]
  PBM binding z-score: 1.88
[7]
  PBM binding z-score: 1.13
[8]
  PBM binding z-score: 2.32
[9]
  PBM binding z-score: 0.438
[10]
  PBM binding z-score: 3.95

## AATACAGGGTCACTAGGCCAGTGTAGGTACGAAT
[1]
  PBM binding z-score: 4.34
[2]
  PBM binding z-score: 5.58
[3]
  PBM binding z-score: 1.71
[4]
  PBM binding z-score: 1.25
[5]
  PBM binding z-score: 2.55
[6]
  PBM binding z-score: 3.37
[7]
  PBM binding z-score: 0.255
[8]
  PBM binding z-score: 4.63
[9]
  PBM binding z-score: 0.647
[10]
  PBM binding z-score: 4.13

## ACTAGCAGGCCAAGGGTCGCTCAAGATTAGTCCG
[1]
  PBM binding z-score: 0.554
[2]
  PBM binding z-score: 1.95
[3]
  PBM binding z-score: -0.249
[4]
  PBM binding z-score: -1.1
[5]
  PBM binding z-score: 0.333
[6]
  PBM binding z-score: 0.247
[7]
  PBM binding z-score: -0.683
[8]
  PBM binding z-score: 0.951
[9]
  PBM binding z-score: -0.617
[10]
  PBM binding z-score: 1.35

## CCTCCTAGGTCATGGTCAGCTAATCTACAGTATG
[1]
  PBM binding z-score: 3.36
[2]
  PBM binding z-score: 3.76
[3]
  PBM binding z-score: 0.488
[4]
  PBM binding z-score: 0.0352
[5]
  PBM binding z-score: 1.57
[6]
  PBM binding z-score: 1.77
[7]
  PBM binding z-score: 0.241
[8]
  PBM binding z-score: 2.36
[9]
  PBM binding z-score: 1.05
[10]
  PBM binding z-score: 4.02

## CAAACTAGGTCATGAGGTCAAAGTCCGCTTCCCG
[1]
  PBM binding z-score: 8.1
[2]
  PBM binding z-score: 8.5
[3]
  PBM binding z-score: 2.32
[4]
  PBM binding z-score: 1.99
[5]
  PBM binding z-score: 5.08
[6]
  PBM binding z-score: 5.91
[7]
  PBM binding z-score: 4.28
[8]
  PBM binding z-score: 6.92
[9]
  PBM binding z-score: 2.05
[10]
  PBM binding z-score: 5.03

## ATATGTAGGTTACATCCAGGTCATTCAGGCTATG
[1]
  PBM binding z-score: 7.73
[2]
  PBM binding z-score: 7.59
[3]
  PBM binding z-score: 2.75
[4]
  PBM binding z-score: 2.95
[5]
  PBM binding z-score: 2.59
[6]
  PBM binding z-score: 3.82
[7]
  PBM binding z-score: 4.54
[8]
  PBM binding z-score: 3.35
[9]
  PBM binding z-score: 1.06
[10]
  PBM binding z-score: 2.53

## CCGACTGGGGCAAGGTTACCATGACGCACAGCCA
[1]
  PBM binding z-score: 2.69
[2]
  PBM binding z-score: 3.49
[3]
  PBM binding z-score: -0.7
[4]
  PBM binding z-score: -0.368
[5]
  PBM binding z-score: 0.811
[6]
  PBM binding z-score: 0.221
[7]
  PBM binding z-score: -0.439
[8]
  PBM binding z-score: 0.851
[9]
  PBM binding z-score: -0.183
[10]
  PBM binding z-score: 1.62

## TCTGCTAGGTCAGTTGGTCAGCTTACGAGCTGCC
[1]
  PBM binding z-score: 2.73
[2]
  PBM binding z-score: 3.32
[3]
  PBM binding z-score: 0.732
[4]
  PBM binding z-score: -0.0451
[5]
  PBM binding z-score: -0.25
[6]
  PBM binding z-score: 0.13
[7]
  PBM binding z-score: -0.847
[8]
  PBM binding z-score: 0.661
[9]
  PBM binding z-score: -0.758
[10]
  PBM binding z-score: 3.36

## TATAGTTGGTCACGGAGGTCACACACGACGGGTA
[1]
  PBM binding z-score: 1.03
[2]
  PBM binding z-score: 4.52
[3]
  PBM binding z-score: 1.35
[4]
  PBM binding z-score: 2.08
[5]
  PBM binding z-score: 2.56
[6]
  PBM binding z-score: 4.66
[7]
  PBM binding z-score: 1.06
[8]
  PBM binding z-score: 4.48
[9]
  PBM binding z-score: 1.98
[10]
  PBM binding z-score: 4.09

## GATACAGGGTCAAGGCCAGAGCACGCGTATTGAT
[1]
  PBM binding z-score: 2.49
[2]
  PBM binding z-score: 4.08
[3]
  PBM binding z-score: 0.585
[4]
  PBM binding z-score: 0.0811
[5]
  PBM binding z-score: 2.41
[6]
  PBM binding z-score: 3.86
[7]
  PBM binding z-score: 0.352
[8]
  PBM binding z-score: 4.64
[9]
  PBM binding z-score: 0.569
[10]
  PBM binding z-score: 4.5

## CCGTCTGGGGCAAAGGTTACCATACTCAGTACGA
[1]
  PBM binding z-score: 3.2
[2]
  PBM binding z-score: 5.43
[3]
  PBM binding z-score: -0.238
[4]
  PBM binding z-score: -0.231
[5]
  PBM binding z-score: 1.64
[6]
  PBM binding z-score: 2.45
[7]
  PBM binding z-score: -0.428
[8]
  PBM binding z-score: 4.24
[9]
  PBM binding z-score: -0.0466
[10]
  PBM binding z-score: 2.5

## GGAACGAGGGCAAGTTGATAGCCGAGTTTGATGG
[1]
  PBM binding z-score: 3.6
[2]
  PBM binding z-score: 2.74
[3]
  PBM binding z-score: -0.528
[4]
  PBM binding z-score: -0.707
[5]
  PBM binding z-score: 0.106
[6]
  PBM binding z-score: 0.822
[7]
  PBM binding z-score: 0.247
[8]
  PBM binding z-score: 0.442
[9]
  PBM binding z-score: -0.485
[10]
  PBM binding z-score: 2.88

## TCCGCTAGGTCAACGATGGTCAGCTAATCTGCTA
[1]
  PBM binding z-score: 3.72
[2]
  PBM binding z-score: 3.71
[3]
  PBM binding z-score: -0.291
[4]
  PBM binding z-score: -0.242
[5]
  PBM binding z-score: 0.617
[6]
  PBM binding z-score: 1.19
[7]
  PBM binding z-score: -0.762
[8]
  PBM binding z-score: 1.69
[9]
  PBM binding z-score: -0.297
[10]
  PBM binding z-score: 4.13
